We go through eight molecules from PubChem BioAssay (NCI).

Among the test systems are SR leukemia; RPMI-8226 leukemia; OVCAR-8 ovarian; OVCAR-5 ovarian; OVCAR-4 ovarian; SK-OV-3 ovarian; IGROV1 ovarian; OVCAR-3 ovarian; HS 578T breast; NCI/ADR-RES ovarian; T-47D breast; BT-549 breast; MDA-MB-435 melanoma; SW-620 colon; MCF7 breast; HCT-116 colon; HCC-2998 colon; KM12 colon.
What all share (assay): NCI-60 one-dose screen, 48 h (100 = growth as untreated, 0 = no growth, -100 = all killed)
Details in all cases: 10 µM unless noted

Compounds without any hit were thinned out: in the full panel of roughly 83,000, 20% have a hit.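 Single-concentration screen, 48 h exposure, 96-well plates. Endpoint: percent growth. Below 10 = active.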 Unmarked numbers belong to inactive results. Calls of active or inactive are those of the source.

As for `c1cc2[nH]ncc2cc1-c1nc2ccc3[nH]ncc3c2c2c1CCCC2`, the growth is -13.7% (active) in the assay on SR leukemia; 19.8% with RPMI-8226 leukemia; 17.4% in the assay on OVCAR-8 ovarian; 32.5% in the assay on OVCAR-5 ovarian; 39.9% with OVCAR-4 ovarian; -25.1% (active) with SK-OV-3 ovarian. Moreover, the growth was 8.59% (active) in the assay with IGROV1 ovarian; 28% with OVCAR-3 ovarian; 6.02% (active) in the assay with HS 578T breast; 26.6% with NCI/ADR-RES ovarian; 4.77% (active) in the assay with T-47D breast; 12% in the assay on BT-549 breast. Besides, the growth in the assay with MDA-MB-435 melanoma was 2.02% (active); in the assay with SW-620 colon, 9.28% (active); in the assay with MCF7 breast it was 21.7%; in the assay with HCT-116 colon, 0.11% (active); in the assay on HCC-2998 colon, 13.8%; with KM12 colon, 13.2%.
`C#CCOc1ccc2ncnc(Nc3cccc(NC(=O)C=C)c3)c2c1`: the growth is 17.1% in the assay on SR leukemia; 80.2% with RPMI-8226 leukemia; 45.8% in the assay on OVCAR-8 ovarian; 89.6% with OVCAR-5 ovarian; 76% in the assay with OVCAR-4 ovarian; 60.6% with SK-OV-3 ovarian. The growth was 33.8% with IGROV1 ovarian; 60.6% with OVCAR-3 ovarian; 67.3% in the assay on HS 578T breast; 80.2% in the assay with NCI/ADR-RES ovarian; 70.6% in the assay on T-47D breast; 46.6% with BT-549 breast. Besides, the growth in the assay with MDA-MB-435 melanoma was 69.1%; in the assay on SW-620 colon, 90.3%; in the assay on MCF7 breast, 60.5%; in the assay with HCT-116 colon it was 74.4%; in the assay on HCC-2998 colon it was 90.8%; in the assay with KM12 colon, 83.5%.
On to `O=C1/C(=C/c2ccc(F)cc2)COc2ccc(O)c(O)c21`, for which the growth in the assay on SR leukemia was 18.9%; in the assay on RPMI-8226 leukemia it was -2.78% (active); in the assay on OVCAR-8 ovarian, 6.23% (active); in the assay on OVCAR-5 ovarian, 1.54% (active); with OVCAR-4 ovarian it was 43%; in the assay with SK-OV-3 ovarian, 69.1%. The growth in the assay on IGROV1 ovarian is -21.8% (active); in the assay on OVCAR-3 ovarian it was -2.58% (active); in the assay with HS 578T breast, 21.5%; with NCI/ADR-RES ovarian, 1.04% (active); with T-47D breast it was 4.43% (active); with BT-549 breast, 3.57% (active). Further, the growth is 1.65% (active) with MDA-MB-435 melanoma; -44.8% (active) with SW-620 colon; 17.7% in the assay on MCF7 breast; -3.28% (active) in the assay with HCT-116 colon; 19.9% in the assay with HCC-2998 colon; 1.7% (active) with KM12 colon.
In the case of `O=C1/C(=C/c2cccs2)SC(=S)N1CCCN1CCOCC1`, the growth with SR leukemia was 92.5%; in the assay on RPMI-8226 leukemia it was 97.9%; with OVCAR-8 ovarian it was 96%; with OVCAR-5 ovarian it was 105%; in the assay with OVCAR-4 ovarian, 89.1%; with SK-OV-3 ovarian, 99.4%. The growth with IGROV1 ovarian was 97%; in the assay with OVCAR-3 ovarian, 113%; with HS 578T breast, 98.7%; with NCI/ADR-RES ovarian it was 92.7%; in the assay on T-47D breast, 67.4%; in the assay with BT-549 breast, 102%. Further, the growth in the assay with MDA-MB-435 melanoma is 92.1%; in the assay on SW-620 colon, 101%; in the assay on MCF7 breast it was 73.8%; with HCT-116 colon, 87.8%; in the assay on HCC-2998 colon, 112%; with KM12 colon, 96.8%.
As for `C=CCn1c(SCC(=O)Nc2ccc(C(=O)/C=C/c3ccc(Cl)cc3)cc2)nnc1-c1cc(-c2ccc(S(N)(=O)=O)cc2)nc2ccccc12`, the growth with SR leukemia was 79.5%; in the assay on RPMI-8226 leukemia, 5.47% (active); in the assay with OVCAR-8 ovarian, 55.5%; with OVCAR-5 ovarian, 96.7%; in the assay on OVCAR-4 ovarian, 90.2%; with SK-OV-3 ovarian it was 93.7%. The growth in the assay with IGROV1 ovarian is 87.7%; in the assay on OVCAR-3 ovarian, 82.8%; in the assay with HS 578T breast, 98.2%; with NCI/ADR-RES ovarian, 100%; in the assay on T-47D breast, 81.8%; in the assay with BT-549 breast it was 80.5%. For the same molecule, the growth in the assay on MDA-MB-435 melanoma was 76.1%; in the assay with SW-620 colon, 100%; in the assay with MCF7 breast it was 38.6%; in the assay with HCT-116 colon, -31.5% (active); with HCC-2998 colon, 101%; with KM12 colon, 87.2%.
Regarding `CCN(CC)CCOc1ccc(-c2c(-c3ccccc3)c(=O)oc3ccccc23)cc1`, the growth is 93.6% with SR leukemia; 90.9% in the assay on RPMI-8226 leukemia; 90.6% in the assay with OVCAR-8 ovarian; 95.6% with OVCAR-5 ovarian; 94.2% with OVCAR-4 ovarian; 79.1% in the assay with SK-OV-3 ovarian. Moreover, the growth in the assay with IGROV1 ovarian was 95.5%; with OVCAR-3 ovarian, 104%; in the assay on HS 578T breast, 71.2%; with NCI/ADR-RES ovarian, 84.8%; in the assay with T-47D breast it was 47%; with BT-549 breast it was 69.3%. The growth was 100% in the assay on MDA-MB-435 melanoma; 87.3% with SW-620 colon; 89.6% in the assay on MCF7 breast; 65.6% in the assay with HCT-116 colon; 99.1% in the assay with HCC-2998 colon; 100% in the assay with KM12 colon.
Take `C=C1C(=O)O[C@H]2[C@H]1CC/C(COC(=O)CCSCCC(=O)OC/C1=C/CC[C@@]3(C)O[C@H]3[C@H]3OC(=O)C(=C)[C@@H]3CC1)=C\CC[C@@]1(C)O[C@@H]21`: the growth in the assay with SR leukemia was -15.8% (active); in the assay on RPMI-8226 leukemia it was -27% (active); in the assay on OVCAR-8 ovarian, 9.02% (active); in the assay on OVCAR-5 ovarian, -6.34% (active); in the assay with OVCAR-4 ovarian, 41.7%; in the assay on SK-OV-3 ovarian, 93.6%. The growth in the assay on IGROV1 ovarian is -17.3% (active); in the assay on OVCAR-3 ovarian, -68.8% (active); in the assay with HS 578T breast, 19.4%; in the assay on NCI/ADR-RES ovarian, 53.4%; with T-47D breast, 19.1%; in the assay on BT-549 breast, -9.47% (active). The growth with MDA-MB-435 melanoma is 8.02% (active); in the assay on SW-620 colon, -23.5% (active); in the assay with MCF7 breast, 9.43% (active); with HCT-116 colon, -60.2% (active); with HCC-2998 colon, -1.54% (active); in the assay with KM12 colon, 34.3%.
`CCN(CC)C(=S)SC(SC(=S)N(CC)CC)C(=O)c1nnn(-c2ccc([N+](=O)[O-])cc2)c1C`: the growth with SR leukemia is 55.3%; in the assay with RPMI-8226 leukemia, 90.8%; in the assay with OVCAR-8 ovarian, 101%; in the assay on OVCAR-5 ovarian, 106%; in the assay on OVCAR-4 ovarian, 104%; in the assay with SK-OV-3 ovarian, 112%. In addition, the growth in the assay with IGROV1 ovarian is 71.2%; in the assay on OVCAR-3 ovarian, 98.4%; in the assay on HS 578T breast, 113%; in the assay on NCI/ADR-RES ovarian, 99.8%; in the assay on T-47D breast, 76.4%; with BT-549 breast, 109%. Besides, the growth in the assay with MDA-MB-435 melanoma was 101%; with SW-620 colon, 95.5%; in the assay on MCF7 breast it was 59.3%; in the assay with HCT-116 colon, 95.7%; in the assay on HCC-2998 colon it was 104%; with KM12 colon it was 98%.
